JNK3 inh: JNK3 kinase activity inhibitors, primary screen, biochemical, human, purified enzyme; Mitogen-activated protein kinase 10 (Homo sapiens), P53779; HTS; inhibition, % at 8 µM; 0.61% of 60,000 active; in the data active = inhibition above about 17%
Target sequence (P53779 whole entry, looked up): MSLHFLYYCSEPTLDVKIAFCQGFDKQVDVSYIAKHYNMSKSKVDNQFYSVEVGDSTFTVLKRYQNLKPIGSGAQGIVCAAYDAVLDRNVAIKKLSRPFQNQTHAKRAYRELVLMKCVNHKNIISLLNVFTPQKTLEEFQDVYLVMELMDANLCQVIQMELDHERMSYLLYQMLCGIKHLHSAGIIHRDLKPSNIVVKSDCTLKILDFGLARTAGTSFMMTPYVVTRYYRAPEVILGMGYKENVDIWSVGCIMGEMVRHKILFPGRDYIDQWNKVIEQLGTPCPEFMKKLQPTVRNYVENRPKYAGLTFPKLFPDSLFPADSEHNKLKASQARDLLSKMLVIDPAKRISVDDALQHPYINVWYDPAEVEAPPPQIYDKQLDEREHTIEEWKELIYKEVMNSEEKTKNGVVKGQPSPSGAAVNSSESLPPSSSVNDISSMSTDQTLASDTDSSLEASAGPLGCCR
Hsp90 inh: tumor Hsp90 inhibitors, primary screen, cell lysate, fluorescence polarization, NCI-N417 lysate. Heat shock protein HSP 90-alpha (Homo sapiens), P07900. Cy3B-geldanamycin FP displacement. inhibition, % at 30 µM. 0.35% of 64,000 active;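 active = inhibition above 50%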
Jurkat tox 60K: cytotoxicity toward Jurkat T cells, primary screen, cytotoxicity control, cell-based, Jurkat E6.1, 60K MLSMR library. Jurkat E6.1 viability, ATP luminescence, 48 h. inhibition, % at 4 µM. 1.2% of 56,000 active. AID 463, 2006;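 active = inhibition above the mean inhibition of all tested compounds plus 3 SD, cut at about 28% in these data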
ROCK2 blocker: inhibitors of human ROCK2 kinase, primary screen, biochemical, high-throughput, luminescence; purified ROCK2, Kinase-Glo ATP depletion luminescence; 0.35% of 60,000 active; inhibition, % at 6 µM; Rho-associated protein kinase 2 (Homo sapiens), O75116;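 active = inhibition above the screen-wide mean inhibition plus 3 SD, cut at about 18% in these data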
PKA kinase inh: inhibitors of human PKA kinase activity, primary screen, biochemical, ATP-depletion luminescence, Kemptide substrate; inhibition, % at 6 µM; 0.1% of 65,000 active; AID 524, 2006; PKA Kemptide phosphorylation, Kinase-Glo ATP luminescence;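 active = inhibition above the screen-wide mean inhibition plus 3 SD, cut at about 21% in these data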
Each line names hits and unclear results; the compound was inactive in the other large screens. An excerpt weighted towards active compounds, which were near 1.9% of everything screened.

C1=C(c2c[nH]c3ccccc23)CCNC1	ROCK2 blocker 28, PKA kinase inh 21
N#CC(=Cc1ccc(O)c(O)c1)C(N)=S	Hsp90 inh 52 (no result: JNK3 inh, Jurkat tox 60K, ROCK2 blocker, PKA kinase inh)
O=C(NC1(C(F)(F)F)Oc2ccc(Cl)cc2O1)N1CCC2(CC1)OCCO2 (stereo not drawn)	Hsp90 inh 64 (no result: JNK3 inh, Jurkat tox 60K, ROCK2 blocker)
C[C@H]1CCCC(=O)CCCCCc2cc(O)cc(O)c2C(=O)O1	Hsp90 inh 88 (no result: Jurkat tox 60K)
C[C@]12CC[C@H]3[C@@H](CCC4C[C@H](O)CC[C@@]43C)[C@@H]1CC[C@@H]2O (stereo partly drawn)	none (no result: JNK3 inh, Jurkat tox 60K, ROCK2 blocker, PKA kinase inh)
N[C@@H](Cn1ccc(=O)[nH]c1=O)C(=O)O	none (no result: JNK3 inh, Jurkat tox 60K, ROCK2 blocker, PKA kinase inh)
CCN1CCN(Cc2nnnn2C(C)(C)C)CC1	ROCK2 blocker 21, PKA kinase inh 66
Cc1ccc(-n2c(O)c(C=Nc3ccccc3N)c(=O)[nH]c2=O)cc1C	Jurkat tox 60K 86
CN1C[C@@H](CS(=O)(=O)N(C)C)C[C@@H]2c3cccc4c3c(cn4C)C[C@H]21	none (no result: JNK3 inh, Jurkat tox 60K, ROCK2 blocker, PKA kinase inh)
Cn1ncnc2c(=O)n(C)c(=O)nc1-2	JNK3 inh 60, Hsp90 inh 91, Jurkat tox 60K 88, ROCK2 blocker 67
CC(C)(C)c1cc(C=C(C#N)C#N)cc(C(C)(C)C)c1O	none (no result: JNK3 inh, Jurkat tox 60K, ROCK2 blocker, PKA kinase inh)
N#CC(C#N)=Cc1ccc(O)c(O)c1	Hsp90 inh 63 (no result: JNK3 inh, Jurkat tox 60K, ROCK2 blocker, PKA kinase inh)
CC(C)N1CC=C(c2c[nH]c3ccccc23)CC1	none
Cc1c2ccncc2c(C)c2c1[nH]c1ccccc12	ROCK2 blocker 46, PKA kinase inh 46 (no result: Jurkat tox 60K)
CC(O)C(C)OC(=O)[C@@H]1C[C@@H]2c3cccc4c3c(cn4C(C)C)C[C@H]2N(C)C1 (stereo partly drawn)	none (no result: JNK3 inh, Jurkat tox 60K, ROCK2 blocker, PKA kinase inh)
N[C@@H](Cn1cc(I)c(=O)[nH]c1=O)C(=O)O	none (no result: JNK3 inh, Jurkat tox 60K, ROCK2 blocker, PKA kinase inh)
C=CCn1c(O)c(C(C)=NCc2cccnc2)c(=O)[nH]c1=O	none
CCN1C[C@]2(C)CC[C@H](O)[C@@]34C5C[C@@H]6[C@@H](OC)C[C@@](O)(C5[C@H]6O)[C@@H](CC23)C14 (stereo partly drawn)	none (no result: JNK3 inh, Jurkat tox 60K, ROCK2 blocker, PKA kinase inh)
C[C@]12Cc3cn4c(nc3C=C1CCC1C2CC[C@@]2(C)[C@H]1CC[C@@]2(O)C#N)nc1ccccc14 (stereo partly drawn)	none (no result: JNK3 inh, Jurkat tox 60K, ROCK2 blocker, PKA kinase inh)
Cn1nc(-c2ccc(OCC(=O)N3CCN(Cc4ccccc4)CC3)cc2)c2ccccc2c1=O	Jurkat tox 60K 58
C=CCn1c(O)c(C(C)=NCc2cc(OC)cc(OC)c2)c(=O)[nH]c1=O	Jurkat tox 60K 37
CN(C)[C@@H]1C(=O)C(C(N)=O)=C(O)[C@@]2(O)C(=O)C3=C(O)c4c(O)cccc4[C@@](C)(O)[C@H]3C[C@@H]12	Hsp90 inh 72 (no result: Jurkat tox 60K)
Cc1nccc2c1[nH]c1ccccc12	none (no result: JNK3 inh, Jurkat tox 60K, ROCK2 blocker, PKA kinase inh)
Oc1ccc2c3c1O[C@H]1c4oc5ccccc5c4C[C@@]4(O)C(C2)N(CC2CC2)CCC314 (stereo partly drawn)	none (no result: JNK3 inh, Jurkat tox 60K, ROCK2 blocker, PKA kinase inh)
COc1cc(C=C(C#N)C#N)cc(O)c1O	Hsp90 inh 69 (no result: JNK3 inh, Jurkat tox 60K, ROCK2 blocker, PKA kinase inh)
c1ccc2c(c1)[nH]c1cnccc12	ROCK2 blocker 24 (no result: Jurkat tox 60K)
Cn1cccc1CN1CCN(C(=O)COc2ccccc2)CC1	none
